# Reference: PubChem BioAssay AID1259415 (National Center for Advancing Translational Sciences (NCATS), 2018)
# Where “and” joins values, the source holds several entries; their conditions need not be identical. Equal entries are not always repeated. The whole screen tested about 410,000 compounds, of which about 18,000 (4.4%) were called active. Inconclusive results (about 7%) are left out. Cut-off read from the data, not from the text of the source: active = activity change below about -60%; inconclusive = no clear call, values can overlap the other calls; inactive = above about -39%. The entries come from a sample that favours actives as a whole.
# Assay: qHTS Assay for inhibitors of the human cytomegalovirus (HCMV)
# Details: HFF cells, HCMV-luciferase reporter, 72 h; at 57.5 µM; hits give low values
# Excerpt: NCGC Assay Overview: Infection with human cytomegalovirus (HCMV) continues to pose significant threats for pregnant women and immunocompromised hosts. HCMV causes serious morbidity and mortality in transplant recipients, and congenital HCMV is the leading infectious cause of mental retardation and deafness in children. In the 1990s, the annual costs associated with the disease burden of congenital CMV were estimated at around $2 billion. A HCMV vaccine is not available yet and HCMV therapies result in intolerable side effects and emergence of drug resistant viruses. […] Towards this goal we have developed and characterized a luciferase HCMV reporter that was initially used in 96 well plates and then optimized to 1536-well plates for utilization in screening of the MLSMR collection, the NGCG diversity collection and the NCGC Pharmaceutical Collection of approved and investigational drugs.
# NCGC Assay Protocol Summary:
# This is a cell-based assay for HCMV inhibition in HFFs cells. The screening used 2 compound doses and the HCMV-luciferase at MOI of 1 PFU/cell. Cells were treated and infected with HCMV. At 72 h post infection cell lysates were collected and luciferase activity was determined using the Glomax-Multi + Detection System (Promega, Madison, WI). Data were normalized to the controls for basal activity (buffer only) and known HCMV inhibitors Salinmoycin.
# 1536-well assay protocol for the assay:
# (1) Add 3 ul CMV/HFF cell culture. 1000 cells/well in DMEM nirmal media.
# (2) Incubate 16 hr at 37C.
# (3) Add 23 nl control compound, 10uM of Salinomycin.
# (4) Add 23 nl compounds in DMSO solution.
# (5) Add 3 ul CMV suspension. Final 1 puf/ul, Virus stock 2000pfu/ul
# (6) Incubate 72 hrs at 37C.
# (7) Add 4 ul OneGlo Luc Reagent.
# (8) Incubate 5 min at room temperature.
# % is set by controls: 0 for no effect and ±100 for the full control effect.
row,Structure (SMILES),"activity change, negative = inhibition"
1,CC1=C(c2ccc(C)c(C)c2)S(=O)(=O)NC1=NCc1ccccc1Cl,-23% (inactive)
2,CC1CCCN(c2csc3ccc(F)cc3c2=O)C1 (configuration not stated),20.9% (inactive)
3,CCn1c(C(=O)Nc2cc(Cl)ccc2C)cc2sc(Cl)cc21,-25.2% (inactive)
4,CCOC(=O)c1cnc2ccc(F)cc2c1Nc1ccc2c(c1)OCCO2,-76.3% (active)
5,Cc1ccc(CNC(=O)Cn2c(=O)ccc3cc(S(=O)(=O)N4CCCC4)ccc32)cc1,-10.3% (inactive)
6,Cc1cccc(C(=O)Nc2ccc(-c3nc4ccccc4s3)c(C)c2)c1,55.1% (inactive)
7,CCC(=O)N(Cc1cc2ccccc2[nH]c1=O)c1ccc(OC)cc1,18.3% (inactive)
8,CCCCN(CC)CCCNC(=O)c1nn(C)c2c1CS(=O)(=O)c1ccccc1-2,-8.91% (inactive)
9,COc1ccc(NC(=O)CCNC(=O)Cn2ccc3ccccc3c2=O)c(OC)c1,-21.8% (inactive)
10,Cc1ccc(C2CC2C(=O)NN)cc1 (configuration not stated),7.91% (inactive)
11,O=C(CSc1oc(-c2ccccc2)nc1S(=O)(=O)c1ccc(Br)cc1)NC1CCCCC1,14% (inactive)
12,O=C(Nc1ccccc1C(=O)N1CCOCC1)c1ccc(Cl)cc1,8.32% (inactive)
13,COc1ccc(Cc2nnc(N/N=C/c3ccccc3O)[nH]c2=O)cc1OC,-97.9% (active)
14,O=C(CN1CCN(Cc2ccc(F)cc2Cl)C1=O)NCc1cccs1,-20.5% (inactive)
15,Cc1ccc(CCNC(=O)c2nnc(Cc3cccc(F)c3)o2)cc1,-16.3% (inactive)
16,COc1ccc(-c2c(C)c3ccc(O)c(CN4CCCC4)c3oc2=O)cc1OC,8.47% (inactive)
17,CC(=O)Nc1ccc(S(=O)(=O)NCC2CCC(C(=O)NCCc3ccccc3)CC2)cc1 (configuration not stated),0% (inactive) and -12.6% (inactive)
18,Oc1ccccc1-c1nc(/C=C/c2ccc(F)cc2)no1,94.7% (inactive)
19,COc1ccc(N2CCN(S(=O)(=O)CCNC(=O)C(c3ccccc3)c3ccccc3)CC2)cc1,1.25% (inactive)
20,CN(c1ccccc1)S(=O)(=O)c1cc(C(=O)Nc2nc3ccccc3[nH]2)ccc1Cl,-61.3% (active)
21,CN(C)CCCNC(=O)/C=C/c1ccc(OCc2c(F)cccc2Cl)cc1,-62.7% (active)
22,C=CCNc1nc(N)c([N+](=O)[O-])c(NC2CCCCC2)n1,-9.3% (inactive)
23,COc1ccc(NC(=O)Cn2c(=O)n(Cc3ccc(C(=O)NCc4ccccc4Cl)cc3)c(=O)c3ccccc32)cc1,-25.8% (inactive)
24,O=C(Cn1c(=O)nc(-c2ccccc2)c2cc(Cl)ccc21)NCc1ccc(Cl)cc1,4.55% (inactive)
25,O=C(N/C(=C\c1ccc([N+](=O)[O-])cc1)C(=O)N1CCCCC1)c1ccco1,-3.57% (inactive)
26,COc1ccc(CCNC(=O)CCCCn2c(=O)c3ccccc3n(Cc3ccccc3C)c2=O)cc1OC,-31.9% (inactive)

row,Structure (SMILES),"activity change, negative = inhibition"
1,O=C(Cn1nc(C(F)(F)F)c2c1CCCC2)Nc1ccc(Cl)cc1,-105% (active)
2,Cc1cc(Br)ccc1NC(=S)NC1CCCC1,-24.2% (inactive)
3,CCc1nn(-c2cc(Oc3cccc4ccccc34)nc(-c3ccccc3)n2)c(N)c1C#N,-68% (active)
4,CCN1/C(=C/C(=S)Nc2ccccc2)Sc2ccccc21,-90.8% (active)
5,CCOC(=O)c1cccc(NC(=O)Cn2cnc3nc4c(cc3c2=O)CCCC4)c1,4.14% (inactive)
6,CC(=O)N1CCCc2cc(S(=O)(=O)N3CCCC(C(=O)N4CCN(c5cccc(Cl)c5)CC4)C3)ccc21 (configuration not stated),-72.9% (active) and -95.8% (active)
7,COc1cc(C)ccc1OCCSc1nc2ccc(NC(=O)c3ccc(C)cc3)cc2s1,24.3% (inactive)
8,O=C(Nc1ccc(-c2csc(Nc3cccc(C(F)(F)F)c3)n2)cc1)c1cccc(C(F)(F)F)c1,-66.8% (active)
9,CCc1nc2c(OCCOc3ccccc3)cccn2c1N(C)C(=O)c1ccccc1F,-30.7% (inactive)
10,CCSc1ncc(Cl)c(C(=O)Nc2c(C(=O)c3ccccc3)oc3ccccc23)n1,12.8% (inactive)
11,CCOC(=O)C1(Cc2cccc(OC)c2)CCN(C(C)COC)CC1 (configuration not stated),-7.28% (inactive)
12,Cn1nnnc1SCCCNCc1cccc(OCc2ccc(Cl)cc2)c1,12.4% (inactive)
13,O=C(NNC(=S)NC(=O)c1cn(-c2ccccc2)nc1-c1ccccc1)c1ccncc1,21.1% (inactive)
14,Cn1c(SCc2c(F)cccc2Cl)nnc1-c1cnccn1,-2.73% (inactive)
15,Cc1cc(C)cc(NC(=S)NCCc2c[nH]c3ccccc23)c1,-73.6% (active)
16,Cc1ccc2cc(CCNC(=O)c3ccc4c(c3)OCO4)c(=O)[nH]c2c1,-60.5% (active)
17,CSc1ccccc1-c1nnc(NC(=O)c2ccc3c(c2)OCCO3)o1,21.3% (inactive)
18,Cc1ccccc1NC(=O)c1cc2c([nH]c1=O)CC(C)(C)CC2=O,43% (inactive)
19,COc1ccc(Cc2nc3ccc(C(=O)NCc4ccc(OC)cc4OC)cc3o2)cc1,-12.1% (inactive)
20,CCn1nc(C(=O)Nc2ccc(N3CCOCC3)cc2)c2ccccc2c1=O,-3.67% (inactive)
21,Cc1ccn(C(CC(=O)c2ccc(Br)cc2)C(=O)O)n1 (configuration not stated),18.9% (inactive)
22,Cc1ccc(C(O)c2nnc(Nc3cccc(Oc4ccccc4)c3)s2)cc1 (configuration not stated),-5.85% (inactive)
23,Cn1c(=O)c2c(nc(SCC(=O)Nc3ccc(F)cc3)n2Cc2ccc(Cl)cc2)n(C)c1=O,-3.29% (inactive)
24,CN(CC(=O)O)S(=O)(=O)c1ccc2oc3ccccc3c2c1,-8.55% (inactive)
25,COc1ccccc1CN1CCCC(N2CCN(c3ccc(F)cc3)CC2)C1 (configuration not stated),-1.19% (inactive)
26,O=C(O)c1c(CNCc2cccc(F)c2)c2ccccc2n1Cc1ccccc1,8.63% (inactive)
